From PubChem
HPGD inh = qHTS Assay for Inhibitors of HPGD (15-Hydroxyprostaglandin Dehydrogenase) | 15-hydroxyprostaglandin dehydrogenase [NAD(+)] (Homo sapiens), P15428 | purified HPGD, NADH fluorescence kinetic, PGE2 substrate | Potency, µM, inactives show top-dose activity change, negative = inhibition, hits mostly inhibitors | 150,000 tested, 4.3% active | AID 894, 2007; active = well fitted inhibition curve with a large enough effect, not every such curve was filed as active; inconclusive = small, poorly fitted or top-dose-only effect, or another doubt; inactive = no such curve, though single readings can be large or run the other way; also: % is scaled to controls: 0 for no effect and ±100 for the full control effect
Target sequence (P15428 whole entry, looked up): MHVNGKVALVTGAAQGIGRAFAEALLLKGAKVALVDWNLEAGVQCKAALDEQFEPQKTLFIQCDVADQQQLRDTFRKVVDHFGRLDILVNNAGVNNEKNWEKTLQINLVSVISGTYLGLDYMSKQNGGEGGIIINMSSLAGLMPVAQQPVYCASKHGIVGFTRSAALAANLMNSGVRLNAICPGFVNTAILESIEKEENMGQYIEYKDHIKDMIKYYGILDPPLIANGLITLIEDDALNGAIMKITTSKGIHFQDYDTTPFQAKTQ
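20 nM HPGD preincubated 15 min at room temperature with compound in 50 mM Tris-HCl pH 8, 0.01% Tween 20. Started with 1 mM NAD+ and 30 uM prostaglandin E2; NADH fluorescence (360/450 nm) read 5 times over 30-s intervals, last minus first.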
ALDH1A1 inh = qHTS Assay for Inhibitors of Aldehyde Dehydrogenase 1 (ALDH1A1). Aldehyde dehydrogenase 1A1 (Homo sapiens), P00352. Purified ALDH1A1, NADH fluorescence, propionaldehyde substrate. Potency, µM (titrated, usually from 75.3 µM), for inactives: at the top dose activity, negative = inhibition, usual class: inhibitors. 220,000 tested, 7.3% active; active = well fitted inhibition curve with a large enough effect, not every such curve was filed as active; inconclusive = small, poorly fitted or top-dose-only effect, or another doubt; inactive = no such curve, though single readings can be large or run the other way;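 also: plate controls were no enzyme wells and a reference inhibitor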
Target sequence (P00352 whole entry, looked up): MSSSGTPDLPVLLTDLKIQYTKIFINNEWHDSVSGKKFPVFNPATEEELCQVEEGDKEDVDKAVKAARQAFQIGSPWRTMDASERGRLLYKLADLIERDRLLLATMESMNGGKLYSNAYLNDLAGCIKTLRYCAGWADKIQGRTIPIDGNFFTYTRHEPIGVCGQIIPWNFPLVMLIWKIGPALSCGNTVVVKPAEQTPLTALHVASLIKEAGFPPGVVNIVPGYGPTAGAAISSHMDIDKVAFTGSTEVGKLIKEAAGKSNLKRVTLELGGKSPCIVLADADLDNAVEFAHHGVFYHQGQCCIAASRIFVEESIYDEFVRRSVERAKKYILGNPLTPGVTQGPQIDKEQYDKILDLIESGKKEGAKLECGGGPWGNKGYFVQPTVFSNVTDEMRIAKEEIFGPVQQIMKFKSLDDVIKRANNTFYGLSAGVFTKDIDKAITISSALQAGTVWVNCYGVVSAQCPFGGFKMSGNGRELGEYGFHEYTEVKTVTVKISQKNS
Lamin A splicing = qHTS Assay for Modulators of Lamin A Splicing; 200,000 tested, 0.01% active; HeLa LMNA splicing GFP/RFP minigene ratio, 48 h; Potency, µM (highest dose often 46.1 µM), inactives show at the highest dose ratio change, negative = inhibition, usual class: inhibitors; active = well fitted inhibition curve with a large enough effect in the signal ratio, with a control signal flat, not every such curve was filed as active; inconclusive = small, poorly fitted or top-dose-only effect, or effect the other way, or a change in a side signal; the % refers to the signal ratio; also: % is scaled to controls: 0 for no effect and ±100 for the full control effect
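S3 HeLa stable clones carrying a lamin A-EGFP splicing minigene plus DsRed2 were seeded at 600 cells/well in Opti-MEM with 2% FBS, pin-dosed and incubated 48 h at 37°C. Acumen cytometry (488 nm) gave the GFP/RFP total-intensity ratio.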
HttQ103 aggreg = qHTS Multiplex Assay to Identify Dual Action Probes in a Cell Model of Huntington: Aggregate Formation (GFP). 220,000 tested, 1.1% active. PC12 HttQ103-GFP aggregates, Acumen cytometry, 40 h. Potency, µM (highest dose often 46.1 µM), inactives show top-dose activity change, negative = inhibition, most hits filed as inhibitors; also: % is scaled to controls: 0 for no effect and ±100 for the full control effect; nearly all actives have a fitted effect of over 60% in size
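Multiplexed with ATP-based cell death, this channel scores GFP aggregates in PC12 cells expressing inducible HTTex1-Q103-GFP. Induction used 100 nM tebufenozide; compounds were tested in concentration series.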
HTT cytoprotect = qHTS Multiplex Assay to Identify Dual Action Probes in a Cell Model of Huntington: Cytoprotection (ATP) | PC12 HTT-Q103 induced, cytoprotection, ATP luminescence, 40 h | Potency, µM (highest dose often 56.4 µM), for the others: cytoprotection (ATP increase), most hits filed as activators | 230,000 tested, 0.14% active | AID 1471, 2008; also: % of control where 0% means no effect; nearly all actives have a fitted effect of over 45% in size
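Readout: ATPlite luminescence (ATP level). Model: stable PC12, inducible Htt exon1 Q103-GFP. Inducer: tebufenozide, 100 nM final. Compounds: dose series. No G418 in medium.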
Luc counter = Counterscreen for Luciferase (Kinase-Glo TM) Inhibition; Luciferin 4-monooxygenase (Photuris pensylvanica), Q27757; Kinase-Glo luciferase, ATP luminescence, 8 min; Potency, µM (series often up to 38.3 µM), inactives show at the top dose activity change, negative = inhibition, most hits filed as inhibitors; 200,000 tested, 0.28% active; AID 1379, 2008; also: % is scaled to controls: 0 for no effect and ±100 for the full control effect; nearly all actives have a fitted effect of over 60% in size
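Light output from Kinase-Glo luciferase with luciferin and 10 uM ATP in 50 mM imidazole pH 7.2, KCl, MgCl2, Tween 20, BSA; compound pin-delivered, 8-min ambient incubation, then luminescence read.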
* hit, by the source's call; [ ] = dose if it differs, or a comment. In the library only some 9% were active in any assay of this set; here they are far more common. Unless noted, calls follow the shape of the dose curve; as a rule, active = well fitted curve in the direction sought with a large enough effect; inconclusive = small, poorly fitted or top-dose-only effect, or another doubt; inactive = no such curve, though single readings can be large; an effect the other way counts as inactive or inconclusive. Potency is read from the fitted curve at half-maximal effect.

Cc1cc(NC(=O)c2ccc3c(c2)C(=O)N(C2CCCCC2)C3=O)no1 was read as HPGD inh -3.8%, ALDH1A1 inh -0.2%, Lamin A splicing -9.1%, HttQ103 aggreg -9.4%, HTT cytoprotect -11.2% and Luc counter 2.0%.
CCOc1cc(CNCCO)ccc1OCC(=O)NC(C)(C)C was read as ALDH1A1 inh 6.5%, HttQ103 aggreg -14.9%[9.22 µM], HTT cytoprotect -24.7%[1.9 µM] and Luc counter -4.4%.
O=C(CSc1ccc(-c2ccccn2)nn1)c1ccc([N+](=O)[O-])cc1 was read as ALDH1A1 inh 1µM*, HttQ103 aggreg -18.7%, HTT cytoprotect -17.3% and Luc counter -2.0%.
CC1=NN(CCC#N)C(=O)/C1=C/c1ccc(N(C)C)cc1 was read as ALDH1A1 inh 7.94µM*, Lamin A splicing -2.4%[46 µM], HttQ103 aggreg -13.0%, HTT cytoprotect -18.5% and Luc counter -13.7%.
For CCC(=O)Nc1cccc(NC(C)=O)c1 the results were HPGD inh -1.5%, ALDH1A1 inh 7.7%, Lamin A splicing 4.6%, HttQ103 aggreg -10.6%, HTT cytoprotect 13.4%[10 µM] and Luc counter -1.5%.
`CCCC(=O)c1cc(O)c(O)cc1O` gave HPGD inh 6.31µM*, ALDH1A1 inh inconclusive and HTT cytoprotect -11.6%.
Screening CCC(NC(=O)Nc1nnc(C(F)(F)F)s1)(C(F)(F)F)C(F)(F)F returned HPGD inh -10.3%, ALDH1A1 inh 12.5%, Lamin A splicing inconclusive, HttQ103 aggreg 1.58µM*, HTT cytoprotect -73.0% and Luc counter 1.0%.
`O=[N+]([O-])c1ccc(N/N=C/c2c[nH]c3ccccc23)cc1` gave HPGD inh -3.0%, ALDH1A1 inh -15.5%, Lamin A splicing 0.7%[0.0737 µM], HttQ103 aggreg 5.8%, HTT cytoprotect -28.8% and Luc counter -2.1%.
Cc1ccccc1OCCC(=O)OCC(=O)Nc1cc(S(=O)(=O)N2CCOCC2)ccc1Cl was read as ALDH1A1 inh 2.51µM*, Lamin A splicing -4.8%[46 µM], HttQ103 aggreg 0.6%, HTT cytoprotect -3.0% and Luc counter -0.6%.
`COc1ccccc1NC(=O)Cn1c(=O)n2nc(C)nc2c2ccccc21` gave HPGD inh -15.6%, ALDH1A1 inh 20µM*, Lamin A splicing -1.1%, HttQ103 aggreg 5.9%, HTT cytoprotect -12.8% and Luc counter 15.2%.
`Cc1ccc(S(=O)(=O)Oc2ccc(C(c3c(C)[nH][nH]c3=O)c3c(C)[nH][nH]c3=O)cc2)cc1` gave HPGD inh -9.1%, ALDH1A1 inh inconclusive, Lamin A splicing 0.2%, HttQ103 aggreg inconclusive, HTT cytoprotect 11.3% and Luc counter 1.0%.
Screening Cc1ccccc1C(=O)Nc1ccc(-c2nc3ccc(C(=O)c4ccccc4)cc3[nH]2)cc1 returned HPGD inh inconclusive, ALDH1A1 inh inconclusive, Lamin A splicing inconclusive, HttQ103 aggreg 11.2µM*, HTT cytoprotect -67.8% and Luc counter -6.3%.
`CCc1cc(C(=O)NNC(=O)CCl)sc1C` gave ALDH1A1 inh inconclusive, HttQ103 aggreg inconclusive, HTT cytoprotect inconclusive and Luc counter -0.6%.
`Cc1cc(C(F)(F)F)nc(SCC(=O)NC2=NC(=O)C(C)S2)n1` (stereo not given) gave HPGD inh -26.7%, ALDH1A1 inh inconclusive, Lamin A splicing -6.6%, HttQ103 aggreg 25.4%, HTT cytoprotect 25.9%[10 µM] and Luc counter 0.6%.
O=C(Nc1ccc(F)cc1)NC1CCCCC1 was read as HPGD inh -8.6%, ALDH1A1 inh 7.4%, Lamin A splicing -8.9%, HttQ103 aggreg 5.6%, HTT cytoprotect -47.0% and Luc counter -10.7%.
Nc1nc(SCC(=O)Nc2ccc(Br)cc2F)n[nH]1 was read as HPGD inh -10.4%, ALDH1A1 inh -6.8%, Lamin A splicing 20.5%, HttQ103 aggreg -25.5%, HTT cytoprotect -0.9% and Luc counter 0.1%.
Screening O=[N+]([O-])c1ccc(COc2cccc(CNc3ccc(F)cc3)c2)cc1 returned HPGD inh -7.6%, ALDH1A1 inh 14.1µM*, Lamin A splicing inconclusive, HttQ103 aggreg 11.4%, HTT cytoprotect -21.5%[10 µM] and Luc counter 4.5%.
Screening CNCCOc1ccccc1C(C)(C)C returned HPGD inh -6.3%, ALDH1A1 inh inconclusive, Lamin A splicing -6.2%, HttQ103 aggreg 3.8%, HTT cytoprotect 9.6%[10 µM] and Luc counter -4.9%.
`CCN1CCN(C(=O)c2ccc3c(=O)n(Cc4ccccc4OC)c(=S)[nH]c3c2)CC1` gave HPGD inh -1.8%, ALDH1A1 inh -5.0%, Lamin A splicing 4.0%, HttQ103 aggreg 12.6%, HTT cytoprotect -11.3%[0.074 µM] and Luc counter -3.6%.
CC(C)CCn1cnc2c(oc3nc4c(cc32)CCCC4)c1=O was read as ALDH1A1 inh 3.16µM*, HttQ103 aggreg -7.5%[9.22 µM] and HTT cytoprotect -16.7%[10 µM].
For O=C(c1coc2ccc(O)cc12)C1CC1 the results were HPGD inh -13.7%, ALDH1A1 inh 2.82µM*, Lamin A splicing 18.4%, HttQ103 aggreg 0.4%, HTT cytoprotect 8.0% and Luc counter -1.4%.
CC1(C)CC(c2nc(-c3ccc([N+](=O)[O-])cc3)cs2)CCO1 (stereo not given) was read as ALDH1A1 inh 15.8µM*, Lamin A splicing -5.2%[46 µM], HttQ103 aggreg -3.4%, HTT cytoprotect -20.0% and Luc counter 2.1%.
Screening O=C(/C=C/c1ccc(S(=O)(=O)N2CCOCC2)cc1)NC(=S)Nc1ccc(Cl)cc1Cl returned ALDH1A1 inh 1.12µM*, Lamin A splicing inconclusive, HttQ103 aggreg inconclusive, HTT cytoprotect 11.8%[10 µM] and Luc counter 1.0%.
Cc1ccc(C(=O)OCc2nnc(-c3ccccc3)o2)o1 was read as HPGD inh 7.08µM*, ALDH1A1 inh -6.5%, Lamin A splicing 5.6%, HttQ103 aggreg 9.6%, HTT cytoprotect 11.2% and Luc counter -7.5%.
`COc1ccc(OC)c(S(=O)(=O)NCCc2csc(-c3cccc(F)c3)n2)c1` gave Lamin A splicing -3.8%[46 µM].
Screening COc1cc(/C=C2\SC(=O)N(CC(=O)Nc3cccc(C)c3)C2=O)cc([N+](=O)[O-])c1O returned ALDH1A1 inh 22.4µM*, HttQ103 aggreg -25.6%, HTT cytoprotect 18.5% and Luc counter -4.0%.
For CC(C)Cn1c(N)c(C(=O)COC(=O)c2ccc3c(c2)OCCO3)c(=O)n(C)c1=O the results were HPGD inh -10.0%, ALDH1A1 inh 9.0%, Lamin A splicing inconclusive, HttQ103 aggreg inconclusive, HTT cytoprotect -11.7% and Luc counter 1.2%.
For O/N=C/CCn1c(=S)sc2ccccc21 the results were HPGD inh -19.9%, ALDH1A1 inh 0.0%, Lamin A splicing -1.7%, HttQ103 aggreg -7.0%, HTT cytoprotect -11.9% and Luc counter -2.4%.
